This is an account of results in PMC5540273 (PLoS ONE, 2017).

Holding throughout (conditions): concentration: 1 μM, replicates: in singlicate; n = 1
Experiment [1] has as its system PRKCD.
Experiment [2] deals with PRKCE.
Experiment [3] has as its system PRKCH.
Experiment [4] deals with PRKCI.
Experiment [5] concerns PRKCQ.
Experiment [6] concerns PRKD1.
For experiment [7], the system named is PRKD2.
The test system of experiment [8] is PRKD3.
In experiment [9] the test system is PRKG1.
For experiment [10], the system named is PRKG2.

SMILES strings stand for the structures.
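Further: KINOMEscan kinase panel screen.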

Turning to `Cc1ccc(O)cc1Nc1cc(C(F)(F)F)nc2ccc(-c3ccncc3)cc12` [GW630823], the “%Inh” value in [1] turned out to be 0%; in experiment [2], 0%; in [3] it was 0%; in experiment [4], 0%; in experiment [5] it was 0%; in experiment [6] it was 3%. Also, the “%Inh” value in experiment [7] stood at 0%; in experiment [8] it was 29%; in [9], 7%; in experiment [10], 0%.
Regarding `Cn1ccc2ncnc(Nc3ccc(Oc4cccc(Cl)c4)c(Cl)c3)c21`, the “%Inh” value in experiment [1] is given as 30%; in experiment [2], 13%; in [3], 3%; in experiment [4], 0%; in experiment [5] it was 60%; in [6] it was 0%. Further, the “%Inh” value in [7] turned out to be 30%; in experiment [8] it was 0%; in [9], 0%; in experiment [10] it was 0%.
As for `NC(=O)c1sc(-n2cnc3ccccc32)cc1OCc1ccccc1F` [GSK1024306], the “%Inh” value is 0% in experiment [1]; 12% in experiment [2]; 17% in experiment [3]; 0% in experiment [4]; 0% in experiment [5]; 0% in experiment [6]. Also, the “%Inh” value in [7] was 7%; in [8], 0%; in experiment [9], 12%; in experiment [10], 0%.
For the molecule `Nc1nc(-c2cccnc2)c(-c2ccnc3ccccc23)s1` [GW684083], the “%Inh” value was 0% in experiment [1]; 0% in [2]; 31% in experiment [3]; 21% in experiment [4]; 4% in experiment [5]; 24% in [6]. Moreover, the “%Inh” value amounted to 34% in experiment [7], 0% in experiment [8], 0% in experiment [9] and 0% in experiment [10].
Take `COc1ccc(Nc2nccc(N3CCC(NC(=O)Nc4ccc5c(c4)OCO5)C3)n2)cc1` (stereo not drawn) [GSK1379745]: the “%Inh” value in experiment [1] worked out at 8%; in experiment [2], 10%; in experiment [3], 12%; in experiment [4] it was 25%; in experiment [5], 2%; in experiment [6], 1%. In addition, the “%Inh” value is recorded as 0% in [7], 25% in [8], 20% in [9] and 0% in experiment [10].
Consider `Nc1nc(-c2ccc3c(N)n[nH]c3c2)cc(N2CCCCC2)n1` [GSK2228768], for which the “%Inh” value in experiment [1] was determined as 0%; in [2], 0%; in experiment [3] it was 0%; in experiment [4], 6%; in [5], 17%; in experiment [6], 0%. The “%Inh” value is 4% in experiment [7], 6% in [8], 0% in [9] and 8% in experiment [10].
Turning to `Cn1cc(-c2ccc3c(c2)CCN3C(=O)Cc2cccc(C(F)(F)F)c2)c2c(N)ncnc21` [GSK2606414], the “%Inh” value is reported as 1% in experiment [1]; 0% in [2]; 23% in experiment [3]; 15% in [4]; 0% in experiment [5]; 0% in experiment [6]. Also, the “%Inh” value in [7] was 0%; in experiment [8], 42%; in [9] it was 19%; in experiment [10], 0%.
In the case of `Fc1cccc(COc2ccc(Nc3ncnc4nn5ccccc5c34)cc2Cl)c1` [GW689066], the “%Inh” value came to 0% in [1]; 0% in [2]; 0% in [3]; 25% in experiment [4]; 7% in experiment [5]; 0% in experiment [6]. Moreover, the “%Inh” value in experiment [7], in experiment [8], in [9] and in experiment [10] was 0% in each case.
`Nc1nc(-c2ccc3c(N)n[nH]c3c2)cc(N2CCC[C@@H](C(=O)Nc3ccccc3)C2)n1.O=C(O)C(F)(F)F.O=C(O)C(F)(F)F` [GSK2288359]: the “%Inh” value in experiment [1] is reported as 0%; in [2] it was 0%; in [3] it was 0%; in experiment [4], 12%; in experiment [5], 7%; in [6] it was 0%. In addition, the “%Inh” value in experiment [7] came out at 1%; in [8], 5%; in [9], 13%; in [10], 29%.
As to `CS(=O)(=O)CCNCc1nc(-c2ccc3ncnc(Nc4ccc(OCc5cccc(F)c5)c(Cl)c4)c3c2)cs1.Cl` [GW583340], the “%Inh” value in experiment [1] was 0%; in experiment [2] it was 0%; in [3] it was 0%; in experiment [4], 13%; in experiment [5], 0%; in [6], 0%. The “%Inh” value stood at 2% in [7], 3% in experiment [8], 0% in experiment [9] and 0% in [10].
With `CCC(CC)(CC)n1cnc2c(N)ncnc21` [SKF-97620], the “%Inh” value in experiment [1] amounted to 8%; in experiment [2] it was 47%; in experiment [3], 20%; in experiment [4], 16%; in [5], 0%; in experiment [6] it was 0%. Also, the “%Inh” value in [7] came to 8%; in experiment [8] it was 0%; in experiment [9], 14%; in experiment [10], 3%.
Take `Clc1cc(Nc2ncnc3cc[nH]c23)ccc1OCc1ccccn1`: the “%Inh” value stood at 13% in experiment [1]; 8% in [2]; 0% in experiment [3]; 9% in experiment [4]; 34% in experiment [5]; 0% in [6]. Besides, the “%Inh” value in [7] was found to be 3%; in experiment [8] it was 0%; in experiment [9], 10%; in experiment [10], 22%.
With `FC(F)(F)c1cc(Nc2nccc(-c3c(-c4ccc(Cl)cc4)nn4ncccc34)n2)ccc1Cl` [GW829351], the “%Inh” value in experiment [1] is listed as 0%; in experiment [2] it was 17%; in experiment [3], 0%; in experiment [4], 0%; in [5], 3%; in [6], 0%. The “%Inh” value is listed as 0% in experiment [7], 0% in [8], 23% in experiment [9] and 0% in [10].
For `CNc1nccc(-c2c(-c3ccc(F)cc3)ncn2CCCN2CCOCC2)n1` [SB-222516], the “%Inh” value in experiment [1] was 1%; in experiment [2], 5%; in experiment [3] it was 0%; in [4] it was 20%; in [5], 0%; in experiment [6], 0%. Further, the “%Inh” value in experiment [7] turned out to be 0%; in [8] it was 0%; in experiment [9], 14%; in experiment [10], 16%.
Regarding `O=C(Nc1n[nH]c2nc(-c3ccco3)c(Br)cc12)c1ccc(CN2CCCC2)cc1.O=C(O)[C@H](O)[C@@H](O)C(=O)O` [SB-742352], the “%Inh” value in experiment [1] came out at 0%; in experiment [2], 2%; in experiment [3] it was 17%; in [4], 0%; in experiment [5], 0%; in [6], 0%. In addition, the “%Inh” value in [7] came out at 30%; in experiment [8] it was 0%; in [9] it was 0%; in experiment [10] it was 0%.
